Common to all, as to test: log2 fold change, soluble protein after heating vs DMSO (PISA); higher = thermal stabilisation; K562 cells, 10 uM, 30 min; active = over 0.2 and 3.5 SD of the protein, either way, in both replicates (recomputed)
Compound in assay [1]: CC1=C(C=C(C=C1)NC(=O)C2=CC(=CC=C2)C(C)(C)C#N)NC3=CC4=C(C=C3)N=CN(C4=O)C
Summed up: (§1)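 K562 cells at 2×10^6 cells/mL were treated with 10 μM compound for 30 min. Aliquots were heated for 3 min across 48°C-58°C, pooled, and extracted in PBS with 0.5% NP-40 at 4°C; soluble protein was the supernatant after 21,000xg for 90 min. Soluble protein was quantified by TMTpro 16plex LC-MS/MS with channel sums equalised, and reported as log2 fold change in thermal stability against DMSO controls, with values from duplicates.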

Compound in assay [2]: CC1=C(C=C(C=C1)NC(=O)C2=CC(=CC=C2)N(C)C)NC(=O)C3=CC=C(C=C3)O
In short, it runs like this:
as §1

Compound in assay [3]: CC1=CC=C(C=C1)SC2=C3C=C(SC3=CN=C2)C(=O)N
Summed up:
as §1

Compound in assay [4]: CC1=NC(=CC=C1)C2=C(N=C(N2)C(C)(C)C)C3=CC4=NC=CN=C4C=C3
Summed up: as §1

Compound in the next assay: CCCCN(Cc1ccc(C(=O)NO)cc1)C(=O)Nc1ccccc1 [Nexturastat A]
Summed up:
as §1

Compound in another assay: CCCS(=O)(=O)Nc1ccc(F)c(C(=O)c2c[nH]c3ncc(-c4ccc(Cl)cc4)cc23)c1F [vemurafenib]
In short, it runs like this:
as §1

Compound in assay [5]: CCCS(=O)(=O)Nc1ccc(F)c(C(=O)c2c[nH]c3ncc(Cl)cc23)c1F
In short, it runs like this: as §1

Compound in assay [6]: CCCc1cc(C)[nH]c(=O)c1CNC(=O)c1cc(-c2ccnc(N3CCN(C)CC3)c2)cc2c1cnn2C(C)C
Summed up:
as §1

Compound in a further assay: CCN(CC)Cc1ccc2cc(COC(=O)Nc3ccc(C(=O)NO)cc3)ccc2c1 [givinostat]
In short, it runs like this:
as §1

Compound in another assay: CCN(CCCOc1ccc2c(Nc3cc(CC(=O)Nc4cccc(F)c4)[nH]n3)ncnc2c1)CCOP(=O)(O)O [barasertib]
Summed up: as §1

Compound in assay [7]: CC[C@@H]1C(=O)N(C)c2cnc(Nc3ccc(C(=O)NC4CCN(C)CC4)cc3OC)nc2N1C1CCCC1
Summed up: as §1

Compound in a further assay: CC[C@@H]1C(=O)N(C)c2cnc(Nc3ccc(C(=O)N[C@H]4CC[C@H](N5CCN(CC6CC6)CC5)CC4)cc3OC)nc2N1C(C)C [volasertib]
In short, it runs like this:
as §1

Compound in assay [8]: CC[C@H](C)N1C=C(C2=C(C=C(C=C21)C3=CN=C(C=C3)N4CCNCC4)C(=O)NCC5=C(C=C(NC5=O)C)C)C
In short, it runs like this:
as §1

Compound in another assay: CC[C@H](C)[C@@H](C(=O)N[C@@H]([C@@H](C)O)C(=O)N[C@@H](CC(C)C)C(=O)[C@]1(CO1)C)NC(=O)[C@H]([C@@H](C)CC)N(C)C(=O)C [epoxomicin]
In short, it runs like this:
as §1

Compound in assay [9]: CCn1c(C(=O)N(C2CC2)C2CC2)cc2c3c(ncn3C)c(Nc3cc(C)n(C)n3)nc21
In short, it runs like this:
as §1

Compound in assay [10]: CCn1cc(-c2ccnc3[nH]c(-c4cccc(CN(C)C)c4)cc23)c(-c2ccc(NC(=O)N(C)C)cc2)n1
Summed up:
as §1

Compound in assay [11]: CN(C)CC(=O)Nc1ccc2[nH]c(=O)c3ccccc3c2c1
Summed up:
as §1

Compound in the next assay: CN(CCOC1=CC=C(C=C1)C[C@H]2C(=O)NC(=O)S2)C3=CC=CC=N3 (racemic) [rosiglitazone]
Summed up: as §1

Compound in assay [12]: CN1C2=C(C3=C1C(=O)N(N=C3)CC4=CC(=CC=C4)N)SC(=C2)S(=O)C
In short, it runs like this:
as §1

Compound in assay [13]: CN1CCC(CNc2ccc3ncc(-c4cccc(OC(F)(F)F)c4)n3n2)CC1
In short, it runs like this:
as §1

Targets with a hit are over-represented here; the source holds about 7,900 in all. About 0.6% of all pairs of compound and target were hits. Values without a mark were called inactive.

UniProt P27708, sequence (P27708 whole entry, looked up): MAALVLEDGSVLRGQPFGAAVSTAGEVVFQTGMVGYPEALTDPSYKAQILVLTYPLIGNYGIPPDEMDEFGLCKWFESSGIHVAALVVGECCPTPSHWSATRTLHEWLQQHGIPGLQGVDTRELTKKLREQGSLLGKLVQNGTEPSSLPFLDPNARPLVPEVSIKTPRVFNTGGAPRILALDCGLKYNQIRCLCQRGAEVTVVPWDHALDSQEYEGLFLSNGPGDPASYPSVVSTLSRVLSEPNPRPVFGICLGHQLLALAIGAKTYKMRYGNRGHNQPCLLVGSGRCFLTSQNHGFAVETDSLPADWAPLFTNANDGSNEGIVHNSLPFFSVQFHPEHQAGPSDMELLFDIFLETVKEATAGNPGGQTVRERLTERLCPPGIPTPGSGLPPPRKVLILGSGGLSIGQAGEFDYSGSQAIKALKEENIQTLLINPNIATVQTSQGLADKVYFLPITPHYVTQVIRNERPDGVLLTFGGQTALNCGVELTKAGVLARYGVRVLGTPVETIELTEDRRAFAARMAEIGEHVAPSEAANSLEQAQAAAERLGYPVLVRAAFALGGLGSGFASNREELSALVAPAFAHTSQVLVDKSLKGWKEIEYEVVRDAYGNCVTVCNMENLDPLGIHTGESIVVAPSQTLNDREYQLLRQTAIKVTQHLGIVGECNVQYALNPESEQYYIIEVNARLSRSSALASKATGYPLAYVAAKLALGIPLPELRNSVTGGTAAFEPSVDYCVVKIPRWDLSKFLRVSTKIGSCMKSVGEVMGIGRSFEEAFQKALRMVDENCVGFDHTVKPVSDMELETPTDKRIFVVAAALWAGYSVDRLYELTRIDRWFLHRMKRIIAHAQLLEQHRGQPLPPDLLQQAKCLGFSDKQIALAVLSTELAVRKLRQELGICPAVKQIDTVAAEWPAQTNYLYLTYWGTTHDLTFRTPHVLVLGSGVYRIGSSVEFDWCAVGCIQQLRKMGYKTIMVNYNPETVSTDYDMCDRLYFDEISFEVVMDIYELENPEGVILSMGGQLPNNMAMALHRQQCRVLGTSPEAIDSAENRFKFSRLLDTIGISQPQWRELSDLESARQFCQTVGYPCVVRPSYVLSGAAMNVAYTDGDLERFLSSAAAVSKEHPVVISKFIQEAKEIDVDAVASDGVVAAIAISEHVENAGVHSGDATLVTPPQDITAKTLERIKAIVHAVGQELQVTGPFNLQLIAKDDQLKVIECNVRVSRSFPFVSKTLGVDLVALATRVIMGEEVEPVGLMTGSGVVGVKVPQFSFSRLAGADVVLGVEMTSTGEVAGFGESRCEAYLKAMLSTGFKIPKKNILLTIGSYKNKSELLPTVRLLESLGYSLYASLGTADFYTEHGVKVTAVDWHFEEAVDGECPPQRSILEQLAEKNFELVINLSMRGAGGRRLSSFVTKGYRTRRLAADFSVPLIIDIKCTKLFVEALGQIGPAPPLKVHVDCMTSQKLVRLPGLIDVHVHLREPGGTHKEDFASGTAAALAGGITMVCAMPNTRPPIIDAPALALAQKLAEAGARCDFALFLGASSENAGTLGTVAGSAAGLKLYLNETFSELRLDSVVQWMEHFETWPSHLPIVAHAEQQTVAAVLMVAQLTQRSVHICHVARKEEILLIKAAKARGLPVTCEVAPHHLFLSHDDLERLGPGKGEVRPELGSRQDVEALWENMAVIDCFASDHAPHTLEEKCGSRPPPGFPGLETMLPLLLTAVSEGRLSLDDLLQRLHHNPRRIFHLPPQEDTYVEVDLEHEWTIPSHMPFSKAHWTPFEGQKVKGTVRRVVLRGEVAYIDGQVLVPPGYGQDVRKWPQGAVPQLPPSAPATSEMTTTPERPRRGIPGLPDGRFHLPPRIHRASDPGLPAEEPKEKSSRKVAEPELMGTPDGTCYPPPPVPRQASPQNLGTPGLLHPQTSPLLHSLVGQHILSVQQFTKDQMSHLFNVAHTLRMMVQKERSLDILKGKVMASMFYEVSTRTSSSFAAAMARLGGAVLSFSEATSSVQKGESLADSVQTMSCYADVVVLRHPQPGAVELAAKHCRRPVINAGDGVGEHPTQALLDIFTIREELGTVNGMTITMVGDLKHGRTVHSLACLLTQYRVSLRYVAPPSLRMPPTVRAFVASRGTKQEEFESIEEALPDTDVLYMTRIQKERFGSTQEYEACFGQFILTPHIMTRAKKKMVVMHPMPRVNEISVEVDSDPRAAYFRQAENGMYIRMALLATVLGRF
UniProt P35790, sequence (P35790 whole entry, looked up): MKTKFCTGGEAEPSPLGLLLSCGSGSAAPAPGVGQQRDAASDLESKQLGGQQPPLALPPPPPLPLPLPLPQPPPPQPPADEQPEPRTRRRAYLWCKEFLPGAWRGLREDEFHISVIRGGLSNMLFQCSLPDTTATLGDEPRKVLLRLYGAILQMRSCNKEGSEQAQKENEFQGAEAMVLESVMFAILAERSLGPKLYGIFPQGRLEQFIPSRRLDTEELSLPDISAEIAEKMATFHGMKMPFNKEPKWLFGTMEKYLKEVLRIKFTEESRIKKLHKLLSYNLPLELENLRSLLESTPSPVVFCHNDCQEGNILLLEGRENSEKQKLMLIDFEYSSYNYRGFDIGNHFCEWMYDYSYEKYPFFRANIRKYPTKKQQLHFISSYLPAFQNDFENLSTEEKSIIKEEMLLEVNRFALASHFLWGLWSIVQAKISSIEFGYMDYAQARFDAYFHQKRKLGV
UniProt O00748, sequence (O00748 whole entry, looked up): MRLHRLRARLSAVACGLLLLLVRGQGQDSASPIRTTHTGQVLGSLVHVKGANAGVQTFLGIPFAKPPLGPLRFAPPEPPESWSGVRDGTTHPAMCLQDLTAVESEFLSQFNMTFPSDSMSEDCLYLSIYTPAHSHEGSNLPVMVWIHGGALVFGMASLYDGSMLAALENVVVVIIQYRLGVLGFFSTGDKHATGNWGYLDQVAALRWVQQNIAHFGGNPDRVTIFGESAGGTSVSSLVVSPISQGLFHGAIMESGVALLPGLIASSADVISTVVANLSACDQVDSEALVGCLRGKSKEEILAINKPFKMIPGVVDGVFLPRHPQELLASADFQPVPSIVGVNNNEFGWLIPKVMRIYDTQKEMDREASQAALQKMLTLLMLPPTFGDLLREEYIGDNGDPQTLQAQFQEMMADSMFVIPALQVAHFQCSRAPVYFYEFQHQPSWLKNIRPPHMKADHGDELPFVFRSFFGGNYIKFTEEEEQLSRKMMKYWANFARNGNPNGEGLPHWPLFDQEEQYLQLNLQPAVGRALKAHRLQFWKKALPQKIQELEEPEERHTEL
UniProt Q8N1A6, sequence (Q8N1A6 whole entry, looked up): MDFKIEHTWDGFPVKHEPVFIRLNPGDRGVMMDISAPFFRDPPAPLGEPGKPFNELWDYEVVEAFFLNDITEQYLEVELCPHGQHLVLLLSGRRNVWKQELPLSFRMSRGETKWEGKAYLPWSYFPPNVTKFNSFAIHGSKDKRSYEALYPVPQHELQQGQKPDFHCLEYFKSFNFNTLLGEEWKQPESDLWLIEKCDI
UniProt Q9UKF6, sequence (Q9UKF6 whole entry, looked up): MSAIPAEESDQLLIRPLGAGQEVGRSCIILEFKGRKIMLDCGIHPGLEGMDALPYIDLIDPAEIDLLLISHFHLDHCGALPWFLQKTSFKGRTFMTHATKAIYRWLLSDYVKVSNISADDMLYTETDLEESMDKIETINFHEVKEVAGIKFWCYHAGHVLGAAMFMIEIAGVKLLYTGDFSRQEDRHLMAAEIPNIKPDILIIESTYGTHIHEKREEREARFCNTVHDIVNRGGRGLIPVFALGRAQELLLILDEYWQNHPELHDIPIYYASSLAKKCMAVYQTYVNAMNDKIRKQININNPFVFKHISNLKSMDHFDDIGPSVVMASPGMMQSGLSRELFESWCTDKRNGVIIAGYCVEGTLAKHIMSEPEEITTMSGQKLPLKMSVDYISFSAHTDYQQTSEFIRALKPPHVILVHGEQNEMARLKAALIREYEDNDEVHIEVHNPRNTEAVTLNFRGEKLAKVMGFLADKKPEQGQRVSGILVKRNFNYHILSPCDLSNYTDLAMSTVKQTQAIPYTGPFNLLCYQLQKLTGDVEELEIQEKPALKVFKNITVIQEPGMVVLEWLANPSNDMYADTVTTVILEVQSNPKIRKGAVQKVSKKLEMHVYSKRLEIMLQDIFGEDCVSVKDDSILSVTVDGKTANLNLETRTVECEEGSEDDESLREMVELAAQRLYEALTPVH
UniProt P51798, sequence (P51798 whole entry, looked up): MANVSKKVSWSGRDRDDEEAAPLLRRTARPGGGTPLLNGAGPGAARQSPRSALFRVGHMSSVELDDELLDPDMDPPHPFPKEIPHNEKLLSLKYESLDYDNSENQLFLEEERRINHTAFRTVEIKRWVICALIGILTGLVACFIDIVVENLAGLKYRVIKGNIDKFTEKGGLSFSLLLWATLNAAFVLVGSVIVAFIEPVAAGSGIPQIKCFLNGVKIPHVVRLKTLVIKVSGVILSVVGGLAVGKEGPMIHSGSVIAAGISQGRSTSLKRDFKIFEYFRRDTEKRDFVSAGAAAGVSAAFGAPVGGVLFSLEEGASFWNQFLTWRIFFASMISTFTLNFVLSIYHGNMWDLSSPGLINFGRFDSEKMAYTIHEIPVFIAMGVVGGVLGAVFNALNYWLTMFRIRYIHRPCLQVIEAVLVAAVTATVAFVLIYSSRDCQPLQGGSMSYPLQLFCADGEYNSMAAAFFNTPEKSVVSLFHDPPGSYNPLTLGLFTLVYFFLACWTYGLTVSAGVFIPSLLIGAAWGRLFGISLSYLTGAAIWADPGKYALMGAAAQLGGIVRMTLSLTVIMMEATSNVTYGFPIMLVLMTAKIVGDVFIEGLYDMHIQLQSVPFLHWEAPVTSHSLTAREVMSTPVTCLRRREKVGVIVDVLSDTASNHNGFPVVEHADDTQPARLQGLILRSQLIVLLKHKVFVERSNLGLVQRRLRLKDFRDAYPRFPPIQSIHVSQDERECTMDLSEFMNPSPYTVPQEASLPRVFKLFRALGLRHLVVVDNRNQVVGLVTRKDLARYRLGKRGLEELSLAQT

In the case of CHKA (UniProt P35790), the log2 fold change was -0.011 in assay [1]; -0.048 in assay [2]; -0.125 in assay [3]; 0.033 in [4]; 0.036 in the assay with Nexturastat A; -0.017 with vemurafenib. Besides, the log2 fold change was 0.019 in assay [5]; -0.164 in assay [6]; 0.334 (active) with givinostat; 0.05 with barasertib; 0.22 in [7]; 0.161 in the assay with volasertib. Also, the log2 fold change was -0.077 in [8]; 0.127 with epoxomicin; -0.001 in assay [9]; 0.203 in assay [10]; 0.043 in assay [11]; 0.044 with rosiglitazone. In addition, the log2 fold change is -0.082 in assay [12] and 0.187 in assay [13].
For the target CLCN7 (UniProt P51798), the log2 fold change was 0.027 in [1]; -0.026 in assay [2]; 0.029 in assay [3]; 0.006 in [4]; -0.07 with Nexturastat A; 0.001 with vemurafenib. For the same target, the log2 fold change was 0.038 in assay [5]; -0.068 in assay [6]; -0.007 with givinostat; -0.015 in the assay with barasertib; -0.338 (active) in assay [7]; -0.297 in the assay with volasertib. The log2 fold change was 0.031 in assay [8]; -0.001 with epoxomicin; -0.022 in assay [9]; -0.047 in assay [10]; -0.01 in assay [11]; 0.049 with rosiglitazone. Besides, the log2 fold change in assay [12] was 0.009; in assay [13], -1.05 (active).
As to CES2 isoform 4 (UniProt O00748), the log2 fold change in [1] was -0.003; in [2], -0.072; in [3], 0.005; in assay [4], -0.065; with Nexturastat A it was 0.058; with vemurafenib it was -0.029. Also, the log2 fold change was -0.105 in [5]; 0.003 in [6]; 0.021 with givinostat; 0.022 with barasertib; 0.033 in assay [7]; 0.108 with volasertib. Moreover, the log2 fold change in assay [8] is 0.1; with epoxomicin, -0.168; in assay [9] it was 0.187; in assay [10], -0.012; in [11] it was -0.02; with rosiglitazone it was 0.023. Further, the log2 fold change in assay [12] was 0.034; in assay [13], 0.054.
Regarding C4orf33 (UniProt Q8N1A6), the log2 fold change in [1] was -0.101; in [2] it was 0.04; in assay [3], 0.049; in [4], -0.049; with Nexturastat A it was 0.018; with vemurafenib it was -0.01. The log2 fold change is -0.082 in [5]; 0.07 in [6]; 0.055 with givinostat; 0.03 in the assay with barasertib; 0.044 in [7]; 0.066 with volasertib. Also, the log2 fold change was 0.007 in [8]; -0.084 in the assay with epoxomicin; -0.034 in assay [9]; -0.062 in [10]; -0.007 in [11]; 0.155 in the assay with rosiglitazone. Besides, the log2 fold change in assay [12] was 0.009; in assay [13] it was -0.027.
Regarding CAD (UniProt P27708), the log2 fold change in assay [1] is -0.047; in [2] it was -0.009; in [3] it was 0.027; in assay [4], 0.012; in the assay with Nexturastat A it was 0; with vemurafenib, -0.041. In addition, the log2 fold change in assay [5] was -0.018; in assay [6], -0.078; with givinostat, 0.008; with barasertib, 0.002; in [7] it was 0.006; in the assay with volasertib, 0.009. The log2 fold change was 0.019 in assay [8]; 0.034 with epoxomicin; -0.169 in assay [9]; -0.08 in assay [10]; 0.022 in [11]; 0.032 in the assay with rosiglitazone. For the same target, the log2 fold change in assay [12] is -0.028; in assay [13] it was -0.458 (active).
Consider CPSF3 (UniProt Q9UKF6), for which the log2 fold change in assay [1] is -0.014; in assay [2] it was 0.005; in [3], -0.006; in [4] it was -0.012; in the assay with Nexturastat A it was -0.085; with vemurafenib it was 0.017. Further, the log2 fold change in assay [5] is 0.063; in assay [6] it was -0.001; in the assay with givinostat, -0.03; in the assay with barasertib, 0.022; in assay [7] it was -0.105; with volasertib it was -0.252 (active). Also, the log2 fold change in assay [8] is 0.043; with epoxomicin, -0.013; in assay [9], -0.032; in assay [10], -0.008; in [11], 0.033; with rosiglitazone, 0.014. The figures for the log2 fold change in assay [12] and in assay [13] were -0.032 and 0.003, respectively.
Consider C4A (UniProt P0C0L4), for which the log2 fold change in assay [1] was -0.154; in [2] it was 0.19; in assay [3], 0.111; in assay [4], 0.215; with Nexturastat A, -0.008; in the assay with vemurafenib, 0.148. Besides, the log2 fold change in [5] was -0.02; in assay [6], -0.287; in the assay with givinostat it was 0.001; with barasertib, 0.021; in assay [7] it was -0.147; with volasertib, -0.216. For the same target, the log2 fold change in assay [8] is -0.048; with epoxomicin, -0.316; in assay [9] it was -0.079; in assay [10] it was 0.197; in assay [11], 0; with rosiglitazone it was 0.154. For the same target, the log2 fold change in assay [12] was 0.223; in [13], -0.32.

These data come from the supplement of paper PMC10849652.
